In PubChem BioAssay (NCATS):
“And” between values parts separate entries of the source, which are not always exact repeats. Equal entries are not always repeated. Results filed as inconclusive are left out. Some structures have more than one record in an assay (separate samples or runs), and their calls can disagree. The source made the active and inactive calls. Unless noted, calls come from the whole dose curve; as a rule, active = well fitted curve in the direction sought with a large enough effect; inconclusive = small, poorly fitted or top-dose-only effect, or another doubt; inactive = no such curve, though single readings can be large; an effect the other way counts as inactive or inconclusive.

How the values were obtained:
[1] = target: Cytochrome P450 1A2 (Homo sapiens) (UniProt P05177); assay: p450-cyp1a2 (AID 410; calls by dose curve; note: potency is the fitted concentration of half-maximal effect;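 for activity change, negative = inhibition: -100% = full effect of reference inhibitor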)
Chain of Cytochrome P450 1A2 (Homo sapiens) (P05177 whole entry, looked up): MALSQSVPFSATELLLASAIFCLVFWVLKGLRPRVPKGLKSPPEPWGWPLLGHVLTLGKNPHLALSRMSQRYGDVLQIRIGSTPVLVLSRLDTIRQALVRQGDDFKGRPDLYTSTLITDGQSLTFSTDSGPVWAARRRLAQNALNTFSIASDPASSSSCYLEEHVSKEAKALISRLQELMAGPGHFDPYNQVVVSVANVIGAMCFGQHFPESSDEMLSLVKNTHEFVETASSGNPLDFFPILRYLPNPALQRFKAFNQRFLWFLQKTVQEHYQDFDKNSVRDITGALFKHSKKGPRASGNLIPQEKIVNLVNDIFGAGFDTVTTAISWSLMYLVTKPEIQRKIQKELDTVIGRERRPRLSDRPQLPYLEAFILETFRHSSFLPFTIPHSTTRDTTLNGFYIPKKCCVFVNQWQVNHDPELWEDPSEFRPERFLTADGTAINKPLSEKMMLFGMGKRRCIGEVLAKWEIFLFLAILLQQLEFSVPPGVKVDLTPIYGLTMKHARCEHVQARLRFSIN
Method in brief: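 20nM CYP1A2, 100uM Luciferin-ME (=Km), 100mM KPO4; cpd 10 min RT; +NADPH regen, 60 min RT; stop/detect 20 min; luminescence. Normalized to furafylline 57 uM = full inhibition.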

[2] = NFAT Signaling Pathway (AID 444; active = well fitted curve in either direction with a large enough effect, not every such curve was filed as active;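 note: carbachol stimulus at about its EC50 of 1 µM final; % is set by controls: 0 for no effect and ±100 for the full control effect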); details: Jurkat NFAT-bla M1, carbachol, beta-lactamase ratio, 5 h; at 17.2 µM (top of the series) unless noted
Method in brief: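 Jurkat cells carrying an NFAT-driven β-lactamase reporter and co-transfected muscarinic M1 receptor were treated with compound plus carbachol (1 uM final, an EC50 level) for 5 h at 37 °C. CCF4 loading followed for 1 h at RT; 460/530 nm ratio gave %activity.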

[3] = target: Glucocorticoid receptor (Homo sapiens) (UniProt P04150); assay: GR-GFP Redistribution (AID 450;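 active = compounds whose dose series gives a full or clear partial fitted curve of increased nuclear translocation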; note: potency is the fitted concentration of half-maximal effect)
Chain of Glucocorticoid receptor (Homo sapiens) (P04150 whole entry, looked up, the tested form may be a part): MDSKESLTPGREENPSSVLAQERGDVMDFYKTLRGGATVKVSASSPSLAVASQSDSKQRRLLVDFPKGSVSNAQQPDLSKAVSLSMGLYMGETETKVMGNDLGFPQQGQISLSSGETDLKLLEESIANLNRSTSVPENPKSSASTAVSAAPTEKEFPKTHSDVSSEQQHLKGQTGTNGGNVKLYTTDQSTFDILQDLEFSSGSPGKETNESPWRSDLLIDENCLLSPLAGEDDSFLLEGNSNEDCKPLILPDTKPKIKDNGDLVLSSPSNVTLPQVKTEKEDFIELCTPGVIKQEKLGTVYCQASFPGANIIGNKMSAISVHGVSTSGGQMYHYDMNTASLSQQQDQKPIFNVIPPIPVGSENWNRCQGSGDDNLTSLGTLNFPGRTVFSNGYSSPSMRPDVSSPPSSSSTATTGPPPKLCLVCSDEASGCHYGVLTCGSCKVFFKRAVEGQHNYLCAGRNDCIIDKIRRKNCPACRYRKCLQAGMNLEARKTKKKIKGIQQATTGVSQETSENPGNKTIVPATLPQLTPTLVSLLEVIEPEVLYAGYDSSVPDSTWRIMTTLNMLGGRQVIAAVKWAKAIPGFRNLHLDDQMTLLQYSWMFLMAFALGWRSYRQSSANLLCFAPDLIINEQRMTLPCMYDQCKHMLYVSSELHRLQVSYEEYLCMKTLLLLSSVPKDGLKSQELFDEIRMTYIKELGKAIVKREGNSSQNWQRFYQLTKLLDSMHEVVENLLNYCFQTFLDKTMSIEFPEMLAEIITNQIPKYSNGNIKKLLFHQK

[4] = target: Glucocorticoid receptor (Homo sapiens) (UniProt P04150); assay: GR-EFC Redistribution (AID 451; calls by dose curve; note: potency is the fitted concentration of half-maximal effect); details: CHO-K1 GR-EFC translocation, beta-gal luminescence, 2 h
Method in brief: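 CHO-K1 cells stably expressing nuclear-localized β-gal enzyme acceptor and GR fused C-terminally to the enzyme donor fragment; ligand-driven nuclear translocation restores β-gal by complementation. Compounds titrated up to 46 uM final, 2 h at 37 °C; luminescence read.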

[5] = target: Mitogen-activated protein kinase 10 (Mus musculus) (UniProt Q61831); assay: JNK3 AlphaScreen Assay (AID 530; active = well fitted curve in either direction with a large enough effect, not every such curve was filed as active;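 note: kinase came from lysate of stimulated human HepG2 cells; signal reports phosphorylation of biotinylated GST-cJun 1-79 at Ser73 with 10 µM ATP; % is set by controls: 0 for no effect and ±100 for the full control effect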)
Method in brief: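 Biotinylated GST-cJun(1-79) served as substrate for JNK3 in HepG2 lysates stimulated with IL-1beta and TNF-alpha. ATP was 10 uM final, pH 7.6. Ser73 phosphorylation was quantified by AlphaScreen (680 nm excitation).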

[6] = target: 3',5'-cyclic-AMP phosphodiesterase 4B (Homo sapiens) (UniProt Q07343); assay: qHTS Assay for Inhibitors of PDE-IV (AID 607; active = well fitted activation curve with a large enough effect in the main read-out, with a control signal flat, not every such curve was filed as active; note: % of control where 0% means no effect)
Chain of 3',5'-cyclic-AMP phosphodiesterase 4B (Homo sapiens) (Q07343 whole entry, looked up): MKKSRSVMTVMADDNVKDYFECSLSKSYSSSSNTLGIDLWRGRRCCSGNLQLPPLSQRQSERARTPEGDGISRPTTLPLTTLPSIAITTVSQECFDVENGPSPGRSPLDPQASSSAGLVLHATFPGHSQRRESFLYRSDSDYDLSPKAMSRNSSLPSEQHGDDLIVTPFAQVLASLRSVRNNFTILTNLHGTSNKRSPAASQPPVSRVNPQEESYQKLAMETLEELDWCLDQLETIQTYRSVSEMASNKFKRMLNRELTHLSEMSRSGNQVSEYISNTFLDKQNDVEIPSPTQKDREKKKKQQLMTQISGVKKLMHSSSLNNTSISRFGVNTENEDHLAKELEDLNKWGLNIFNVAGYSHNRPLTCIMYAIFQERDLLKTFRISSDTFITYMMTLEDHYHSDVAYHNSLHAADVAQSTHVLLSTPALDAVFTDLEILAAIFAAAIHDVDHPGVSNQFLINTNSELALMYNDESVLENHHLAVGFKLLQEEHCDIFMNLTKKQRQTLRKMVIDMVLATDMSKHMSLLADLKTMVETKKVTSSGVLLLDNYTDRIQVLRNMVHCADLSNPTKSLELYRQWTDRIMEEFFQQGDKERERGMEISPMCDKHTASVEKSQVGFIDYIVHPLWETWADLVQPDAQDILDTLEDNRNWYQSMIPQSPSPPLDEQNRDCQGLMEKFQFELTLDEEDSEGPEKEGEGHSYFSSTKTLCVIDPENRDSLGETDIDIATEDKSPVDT
Method in brief: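 Live HEK293 cells with a modified cyclic nucleotide-gated (CNG) channel report intracellular cAMP via membrane-potential dye fluorescence (ex 535/em 590 nm). Endogenous PDE-IV was targeted. Compounds were tested at up to 22.9 uM final; RO 20-1724 100 uM served as control.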

[7] = target: Cytochrome P450 3A4 (Homo sapiens) (UniProt P08684); assay: qHTS Assay for Activators of Cytochrome P450 3A4 (AID 885); note: nearly all actives have a fitted effect of over 65% in size
Chain of Cytochrome P450 3A4 (Homo sapiens) (P08684 whole entry, looked up): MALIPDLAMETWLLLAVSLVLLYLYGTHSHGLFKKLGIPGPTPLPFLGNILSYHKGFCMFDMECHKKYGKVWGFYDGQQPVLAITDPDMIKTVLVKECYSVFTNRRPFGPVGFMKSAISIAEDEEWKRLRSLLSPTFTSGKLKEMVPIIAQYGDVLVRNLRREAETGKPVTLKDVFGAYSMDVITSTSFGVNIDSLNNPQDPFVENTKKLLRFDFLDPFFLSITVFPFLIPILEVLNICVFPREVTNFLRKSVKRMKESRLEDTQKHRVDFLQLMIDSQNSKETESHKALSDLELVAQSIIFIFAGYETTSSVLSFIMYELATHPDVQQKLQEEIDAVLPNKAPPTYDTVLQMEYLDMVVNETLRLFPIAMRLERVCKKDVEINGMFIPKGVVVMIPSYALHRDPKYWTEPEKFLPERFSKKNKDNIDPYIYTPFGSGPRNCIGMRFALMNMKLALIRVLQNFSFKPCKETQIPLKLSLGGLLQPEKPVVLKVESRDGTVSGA
Method in brief: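 Using 20nM recombinant human CYP3A4 in potassium phosphate (200mM), substrate Luciferin-PPXE at 25uM, luminescent luciferin detection followed a 60-min RT NADPH reaction; data scaled to 57 uM ketoconazole.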

[8] = target: Cytochrome P450 2D6 (Homo sapiens) (UniProt P10635); assay: qHTS Assay for Inhibitors and Substrates of Cytochrome P450 2D6 (AID 891);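 note: luciferin methyl ether substrate demethylated by CYP2D6 with NADPH regeneration; % is set by controls: 0 for no effect and ±100 for the full control effect; nearly all actives have a fitted effect of over 60% in size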
Chain of Cytochrome P450 2D6 (Homo sapiens) (P10635 whole entry, looked up): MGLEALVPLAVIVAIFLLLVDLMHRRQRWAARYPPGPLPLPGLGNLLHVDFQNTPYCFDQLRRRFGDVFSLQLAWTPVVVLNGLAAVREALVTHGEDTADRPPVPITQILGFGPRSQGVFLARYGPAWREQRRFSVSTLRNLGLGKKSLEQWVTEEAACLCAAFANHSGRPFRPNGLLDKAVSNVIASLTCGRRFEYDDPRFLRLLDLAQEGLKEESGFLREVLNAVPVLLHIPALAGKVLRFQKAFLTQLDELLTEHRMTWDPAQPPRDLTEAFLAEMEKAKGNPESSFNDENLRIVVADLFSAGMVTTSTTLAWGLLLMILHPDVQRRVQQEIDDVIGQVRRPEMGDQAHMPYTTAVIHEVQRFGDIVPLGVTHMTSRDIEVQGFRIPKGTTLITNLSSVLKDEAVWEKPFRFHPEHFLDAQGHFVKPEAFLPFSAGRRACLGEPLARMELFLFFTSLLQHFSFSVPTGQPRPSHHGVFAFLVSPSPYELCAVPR
Method in brief: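 Luminescent read-out of luciferin formed by 5 nM human CYP2D6 demethylating 30 uM Luciferin-ME EGE (Km level) over 60 min at room temperature after NADPH regeneration addition. Data normalized to full inhibition by 1.43 uM quinidine.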

[9] = qHTS Assay for Identification of Small Molecule Antagonists for Thrombopoietin (TPO) Signaling Pathway (AID 918); details: TPO-dependent cell signaling reporter, antagonist mode; note: potency is the fitted concentration of half-maximal effect; nearly all actives have a fitted effect of over 60% in size
Method in brief: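 Luminescence read-out: GPIIb-promoter luciferase in Ba/F3 cells carrying human TPO receptor. Compounds added with 26 pM TPO (EC50), 24 hrs, 37 C, 5% CO2; cells deprived of IL-3 overnight beforehand. Inhibition of signal scored.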

[10] = target: Pyruvate kinase (Leishmania mexicana) (UniProt Q27686); assay: qHTS Validation Assay for Inhibitors of Leishmania Mexicana Pyruvate Kinase (AID 945);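 note: 0% = DMSO only neutral control wells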
Method in brief: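 LmPYK E451W 0.2 nM; 0.5 mM PEP, 0.1 mM ADP, 7 mM MgCl2, 50 mM KCl, imidazole pH 7.2, 0.01% Tween 20, 0.05% BSA; 1 h RT; PKLight luminescence; DMSO-normalized.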

[11] = target: Pyruvate kinase PKM (Homo sapiens) (UniProt P14618); assay: qHTS Assay for Activators of Human Muscle Pyruvate Kinase (AID 954; active = well fitted curve in the direction sought with a large enough effect, not every such curve was filed as active;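 note: 0% = uninhibited enzyme and -100% = no enzyme or full thiadiazolimine inhibition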)
Chain of Pyruvate kinase PKM (Homo sapiens) (P14618 whole entry, looked up): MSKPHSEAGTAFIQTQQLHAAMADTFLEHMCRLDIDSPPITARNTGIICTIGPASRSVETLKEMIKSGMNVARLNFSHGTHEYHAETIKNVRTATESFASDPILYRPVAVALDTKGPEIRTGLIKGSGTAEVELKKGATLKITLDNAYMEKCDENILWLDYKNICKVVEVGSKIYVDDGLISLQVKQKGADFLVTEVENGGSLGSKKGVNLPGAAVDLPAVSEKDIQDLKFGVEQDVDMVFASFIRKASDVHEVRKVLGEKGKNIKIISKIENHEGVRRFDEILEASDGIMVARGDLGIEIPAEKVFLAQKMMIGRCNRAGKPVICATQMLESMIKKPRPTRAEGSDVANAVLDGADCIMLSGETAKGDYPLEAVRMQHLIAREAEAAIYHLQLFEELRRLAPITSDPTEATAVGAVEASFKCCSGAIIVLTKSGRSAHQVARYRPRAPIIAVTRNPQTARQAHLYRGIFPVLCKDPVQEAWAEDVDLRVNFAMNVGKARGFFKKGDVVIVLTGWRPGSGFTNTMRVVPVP
Method in brief: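 Screening used highly purified human pyruvate kinase M2 under submaximal activity, with PEP at its Km and ADP below Km. After an hour at room temperature, ATP was read by luciferase luminescence.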

[12] = target: Alpha-galactosidase A (Homo sapiens) (UniProt P06280); assay: Counterscreen for Glucocerebrosidase Inhibitors: qHTS Assay for Human alpha-Galactosidase at pH 4.5 (AID 992); note: 0% is about no effect
Chain of Alpha-galactosidase A (Homo sapiens) (P06280 whole entry, looked up): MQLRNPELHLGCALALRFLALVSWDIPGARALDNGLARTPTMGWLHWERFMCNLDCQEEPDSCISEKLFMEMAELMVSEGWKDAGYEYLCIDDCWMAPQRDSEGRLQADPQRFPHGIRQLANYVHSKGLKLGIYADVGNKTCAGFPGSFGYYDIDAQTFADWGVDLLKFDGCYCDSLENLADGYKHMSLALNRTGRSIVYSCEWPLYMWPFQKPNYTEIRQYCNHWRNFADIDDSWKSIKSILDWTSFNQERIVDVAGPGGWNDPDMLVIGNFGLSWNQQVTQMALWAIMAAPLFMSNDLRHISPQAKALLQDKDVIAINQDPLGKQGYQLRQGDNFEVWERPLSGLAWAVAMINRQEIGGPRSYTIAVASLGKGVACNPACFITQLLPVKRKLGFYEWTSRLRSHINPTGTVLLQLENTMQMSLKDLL
Method in brief: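 Each compound is preincubated briefly with 2 nM enzyme before substrate addition (80 uM); plates then sit 20 min at ambient temperature, are quenched with 1M NaOH/1M glycine, and read fluorometrically.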

[13] = target: alpha-glucosidase (Oryza sativa, rice) (UniProt Q653V4); assay: Counterscreen for Glucocerebrosidase Inhibitors: qHTS Assay for Rice alpha-Glucosidase at pH 5.0 (AID 997);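 note: 0% = full activity with enzyme and -100% = basal without enzyme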
Method in brief: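 Endpoint fluorogenic assay at pH 5.0: compounds (0.7 nM to 77 uM) titrated against 4 nM rice enzyme and 400 uM 4-MU-alpha-glucoside for 20 min at room temperature; NaOH/glycine stop, read ex 365/em 440 nm, Hill-fitted AC50.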

[14] = target: ATP-dependent 6-phosphofructokinase (Trypanosoma brucei brucei) (UniProt O15648); assay: qHTS Assay to Find Inhibitors of T. brucei phosphofructokinase: hit validation (AID 492961);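 note: luminescence reports ADP formed as PFK phosphorylates fructose-6-phosphate with ATP; % is set by controls: 0 for no effect and ±100 for the full control effect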
Chain of ATP-dependent 6-phosphofructokinase (Trypanosoma brucei brucei) (O15648 whole entry, looked up): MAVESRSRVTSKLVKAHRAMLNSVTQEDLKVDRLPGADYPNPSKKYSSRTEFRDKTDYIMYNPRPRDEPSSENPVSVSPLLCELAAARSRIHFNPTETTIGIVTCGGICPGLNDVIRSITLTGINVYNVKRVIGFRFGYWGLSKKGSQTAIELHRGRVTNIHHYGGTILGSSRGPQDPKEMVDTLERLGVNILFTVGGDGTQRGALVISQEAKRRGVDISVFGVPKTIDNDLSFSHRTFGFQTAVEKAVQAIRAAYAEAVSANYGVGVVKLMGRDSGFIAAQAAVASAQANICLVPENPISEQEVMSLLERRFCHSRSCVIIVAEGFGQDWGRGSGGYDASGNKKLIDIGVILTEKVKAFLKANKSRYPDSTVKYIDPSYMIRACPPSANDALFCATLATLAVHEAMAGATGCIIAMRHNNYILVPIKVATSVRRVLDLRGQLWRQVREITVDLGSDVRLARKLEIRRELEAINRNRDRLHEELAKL
Method in brief: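 PFK 1.25 nM, F6P 0.5 mM, ATP 0.1 mM, MgCl2 5 mM, 0.1 M TEA pH 8.0, Tween20 0.01%, BSA 0.1%; 45 min RT. ADP-Glo two-step detection, luminescence. qHTS titration; curve fitting with curve-class categorization.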

[15] = target: Luciferin 4-monooxygenase (Photinus pyralis) (UniProt P08659); assay: Biochemical firefly luciferase enzyme assay for NPC (AID 624030);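 note: purified P. pyralis luciferase at 10 nM with luciferin and ATP substrate; 0% = DMSO and -100% = full luciferase inhibition by PTC124 control; nearly all actives have a fitted effect of over 70% in size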
Chain of Luciferin 4-monooxygenase (Photinus pyralis) (P08659 whole entry, looked up): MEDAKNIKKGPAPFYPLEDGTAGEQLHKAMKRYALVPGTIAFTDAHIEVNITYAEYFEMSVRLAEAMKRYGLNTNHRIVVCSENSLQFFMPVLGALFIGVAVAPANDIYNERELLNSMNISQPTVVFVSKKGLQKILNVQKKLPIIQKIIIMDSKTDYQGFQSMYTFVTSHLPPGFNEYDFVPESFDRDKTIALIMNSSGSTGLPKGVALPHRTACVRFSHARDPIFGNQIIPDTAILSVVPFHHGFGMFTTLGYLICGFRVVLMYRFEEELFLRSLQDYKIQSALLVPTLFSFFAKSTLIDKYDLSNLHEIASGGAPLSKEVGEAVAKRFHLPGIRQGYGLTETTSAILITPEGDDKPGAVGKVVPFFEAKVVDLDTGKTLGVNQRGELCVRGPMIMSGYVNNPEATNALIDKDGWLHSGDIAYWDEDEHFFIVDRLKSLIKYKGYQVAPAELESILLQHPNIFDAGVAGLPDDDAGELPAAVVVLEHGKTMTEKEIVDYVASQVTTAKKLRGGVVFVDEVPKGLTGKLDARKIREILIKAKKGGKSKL
Method in brief: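 Counter-screen for direct inhibition of the luciferase enzyme by approved-drug library compounds, run at 10 nM enzyme in 50 mM Tris acetate (final). Luminescence was read within 5 min of enzyme-buffer addition and normalized to PTC124 versus DMSO (0%).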

[16] = S16 Schwann cell PMP22 intronic element firefly luciferase assay (AID 624032); note: potency is the fitted concentration of half-maximal effect; nearly all actives have a fitted effect of over 30% in size
Method in brief: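 Rat S16 Schwann cells stably carrying a PMP22 intronic element-driven Fluc reporter were seeded overnight, then exposed to compounds for 24 h at 37 °C. Luminescence was normalized to PTC124 (positive control) and DMSO (0% activity).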

[17] = qHTS profiling for inhibitors of Plasmodium falciparum proliferation (AID 504749); note: nearly all actives have a fitted effect of over 60% in size; note: potency is the fitted concentration of half-maximal effect;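 for activity, negative = inhibition: 0% = DMSO vehicle and full inhibition = artemisinin control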; details: P. falciparum in erythrocytes, SYBR Green DNA, 72 h; at 28.7 µM (top of the series); parasite line B
Method in brief: (§1)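 Fluorescence of SYBR Green-bound parasite DNA, read at 485/535 nm, served as the growth measure. Infected erythrocytes were cultured with compound 72 h; artemisinin (0.29 uM) and DMSO wells defined the normalization range.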

AS120 = assay: as above; details: P. falciparum in erythrocytes, SYBR Green DNA, 72 h; series mostly up to 28.7 µM
Method in brief: as §1

ATS95 = assay: as above; details: P. falciparum in erythrocytes, SYBR Green DNA, 72 h; series mostly up to 28.7 µM
Method in brief: as §1

CP185 = assay: as above; details: P. falciparum in erythrocytes, SYBR Green DNA, 72 h; series mostly up to 28.7 µM
Method in brief: as §1

CP192 = assay: as above; details: P. falciparum in erythrocytes, SYBR Green DNA, 72 h; series mostly up to 28.7 µM
Method in brief: as §1

CP201 = assay: as above; details: P. falciparum in erythrocytes, SYBR Green DNA, 72 h; series mostly up to 28.7 µM
Method in brief: as §1

CP203 = assay: as above; details: P. falciparum in erythrocytes, SYBR Green DNA, 72 h; series mostly up to 28.7 µM
Method in brief: as §1

CP211 = assay: as above; details: P. falciparum in erythrocytes, SYBR Green DNA, 72 h; series mostly up to 28.7 µM
Method in brief: as §1

CP238 = assay: as above; details: P. falciparum in erythrocytes, SYBR Green DNA, 72 h; series mostly up to 28.7 µM
Method in brief: as §1

CP247 = assay: as above; details: P. falciparum in erythrocytes, SYBR Green DNA, 72 h; series mostly up to 28.7 µM
Method in brief: as §1

CP256 = assay: as above; details: P. falciparum in erythrocytes, SYBR Green DNA, 72 h; series mostly up to 28.7 µM
Method in brief: as §1

C=C1C(=O)O[C@@H]2[C@@H]1CC/C(C)=C\CC[C@@]1(C)O[C@H]21
active: activity change, negative = inhibition [2] -121% | Potency [9] 10 µM | Potency [16] 32.2 µM | Potency (CP247) 5.01 µM
inactive and 12.6 µM (active): Potency [1]
inactive: Potency [3] > 46 µM and > 20.6 µM | Potency [4] > 46 µM and > 20.6 µM | Potency [5] | Potency [6] | Potency [7] | Potency [8] | Potency [10] | outcome [11] | outcome [12] | outcome [13] | Potency [14] | Potency [15] | activity, negative = inhibition [17] -27.2% | Potency (AS120) | Potency (ATS95) | Potency (CP185) | Potency (CP192) | Potency (CP201) | Potency (CP203) | Potency (CP211) | Potency (CP238) | Potency (CP256)
